PubChem BioAssay (NCATS)
Records with an inconclusive call do not appear. Values without a mark were called inactive. Active and inactive are the calls of the source. The call rests on the fitted dose curve; in most records, active means well fitted inhibition curve with a large enough effect; inconclusive means small, poorly fitted or top-dose-only effect; inactive means flat fitted curve, though single readings scatter.

biological target: Phospholipid hydroperoxide glutathione peroxidase GPX4 (Homo sapiens) (UniProt P36969); test: Primary qHTS Assay for Inhibitors of Recombinant Selenoprotein Glutathione Peroxidase 4 (GPX4) (AID 1845192); conditions: recombinant GPX4, GR-coupled NADPH fluorescence, 15 min; series mostly up to 50 µM; activity change, negative = inhibition: at the top concentration; further: nearly all actives have a fitted effect of over 65% in size
Sequence (P36969 whole entry, looked up): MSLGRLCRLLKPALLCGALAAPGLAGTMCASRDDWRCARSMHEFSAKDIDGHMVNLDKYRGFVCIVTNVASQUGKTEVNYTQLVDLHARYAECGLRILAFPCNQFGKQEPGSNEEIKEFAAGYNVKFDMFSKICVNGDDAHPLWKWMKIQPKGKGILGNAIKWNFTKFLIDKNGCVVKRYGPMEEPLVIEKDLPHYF
How it was run: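 NADPH consumption followed by fluorescence at 340/450 nm, t=0 and after 15 min at room temperature. Reaction started with cumene hydroperoxide (0.5 mM final) after 30 min compound–GPX4 preincubation; final 200 nM GPX4, 100 nM GR, 1 mM GSH, 0.5 mM NADPH.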
On the % scale 0 is the no-effect control and ±100 the full control effect.

Compound	activity change, negative = inhibition	outcome
CCC(=O)O[C@@H]1C=C2CCC3C(CCC4(C)C3CC[C@@H]4OC(=O)CC)C2CC1 (stereo partly drawn)	-10.2%	
O=C(Nc1ccncc1)C(=O)c1cn(Cc2ccc(Cl)cc2)c2ccccc12	0.475%	
CCN1C[C@]2(OC(=O)c3ccccc3NC(C)=O)CC[C@H](OC)[C@@]34[C@H]5CC6[C@@H](OC)C[C@](O)(C(C[C@@H]23)[C@@H]14)[C@@]5(O)[C@@H]6OC	-5.02%	
O=C(O)COc1ccccc1		inactive
CC[N+]1(CCOC(=O)C(O)(c2ccccc2)c2ccccc2)CCCCC1	0.43%	
C1CCC(NC2CCCCC2)CC1		inactive
c1ccc2c(CN3CCNCC3)cccc2c1		inactive
COCC1(CO)C(=O)C2CCN1CC2 (stereo not drawn)	4.74%	
COC(=O)c1cncn1C(C)c1ccccc1 (stereo not drawn)	0.357%	
CCOC(=O)c1c(C(C#N)=CN)c2ccc(Cl)c(Cl)c2n1C	-9.88%	
O=c1cccc2n1CC1CNC[C@H]2C1		inactive
CCCC[N+]1(C)[C@H]2CC(OC(=O)[C@H](CO)c3ccccc3)C[C@H]1[C@H]1O[C@H]12 (stereo partly drawn)		inactive
C=CCC1=C(C)C(OC(=O)C2C(C=C(C)C)C2(C)C)CC1=O (stereo not drawn)	-0.87% [at 100 µM]	
C[C@]12CC[C@H]3[C@@H](CCC4=CC(=O)CC[C@@]43C)[C@H]1CC[C@H]2OC(=O)CCC1CCCC1	-2.08%	
C[C@](O)(COc1ccc(C#N)cc1)C(=O)Nc1ccc(C#N)c(C(F)(F)F)c1	-15.7%	
O=[N+]([O-])c1ccc([As](=O)(O)O)cc1	-8.11%	
C#CC1(O)CCC2C3CCC4=CC(=O)CCC4(C)C3CCC21C (stereo not drawn)	-1.89%	
Cc1cc(O)ccc1Cl		inactive
